Compound activity (PubChem)
In the library only some 2.9% were active in any assay of this set; here they are far more common.
HEK293 viab: GF-AFC viability counterscreen for inhibitors of alpha-synuclein gene (SNCA) expression | HEK-293-SNCA-luc viability, GF-AFC fluorescence, 24 h | Potency, µM (highest dose often 57.1 µM), most hits filed as cytotoxic | hit rate 0.12% among 150,000 | AID 1671193, 2021; also: nearly all actives have a fitted effect of over 30% in size
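HEK-293-SNCA-luc cells (1500/well) plated 24 h, then exposed 24 h to a dilution series; GF-AFC added 30 min at 37C, fluorescence 405/540 nm; normalised to medium-only and DMSO wells, Hill fit.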
SNCA expr inhib: Primary qHTS assay for inhibitors of alpha-synuclein gene (SNCA) expression. HEK-293 SNCA-luciferase knock-in, luminescence, 24 h. Potency, µM (series often up to 57.2 µM), usual class: inhibitors. hit rate 0.17% among 140,000. AID 1671194, 2021; also: nearly all actives have a fitted effect of over 45% in size
IP6K1 inh: Primary qHTS assay for small molecule inhibitors of Inositol hexaphosphate kinase 1 (IP6K1); Inositol hexakisphosphate kinase 1 (Homo sapiens), Q92551; IP6K1 kinase, ADP-Glo luminescence, 2 h; stronger effect = lower value; activity change, % (series mostly up to about 58 µM); hit rate 0.81% among 140,000; in the data active = activity change below about -25%
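ADP-Glo luminescence measures ADP made by human IP6K1 during a 2 h RT reaction with ATP/IP6 (mix at 1.3 mM/130 uM); top library doses 57.5 and 19.1 uM final.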
KDM5B inh: Primary screen for KDM5B Histone Demethylases FDH-coupled qHTS. Lysine-specific demethylase 5B (Homo sapiens), Q9UGL1. KDM5B demethylase, FDH-coupled NADH fluorescence (FDH is formaldehyde dehydrogenase). Potency, µM (top dose mostly 57.7 µM), usual class: inhibitors. hit rate 2.6% among 220,000; also: nearly all actives have a fitted effect of over 70% in size
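Coupled FDH/NAD⁺ fluorescence readout. KDM5BΔAP 200 nM final; compound titration, 10 min RT preincubation; substrate mix 12.5 µM H3K4me3, 25 µM 2-OG, 50 µM Fe(II), 100 µM ascorbate, 0.25 mM NAD⁺, 0.25 U/mL FDH; ΔRFU over 30 min.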
Hits are given with their value; 0 = inactive; ? = inconclusive; - = no result given; ! = not active in a repeat. Unless noted, calls follow the shape of the dose curve; as a rule, active = well fitted curve in the direction sought with a large enough effect; inconclusive = small, poorly fitted or top-dose-only effect, or another doubt; inactive = no such curve, though single readings can be large; an effect the other way counts as inactive or inconclusive.

SMILES | HEK293 viab | SNCA expr inhib | IP6K1 inh | KDM5B inh
Cn1nc(C2CCN([S+](=O)([O-])c3cccc(C(F)(F)F)c3)CC2)[nH]c1=O | 0 | 0 | 0 | 0
COc1cc(/C=C2/NC(=O)NC2=O)cc(I)c1OCc1cccc(C(=O)O)c1 | - | - | - | 0
COc1ccc(F)c(CN2CCCC(O)(CN3CCOC(C)(C)C3)C2=O)c1 (stereo not drawn) | 0 | 0 | 0 | 0
COc1ncc(-c2ccc3ncn(C4CC4)c(=O)c3n2)cn1 | 0 | 0 | 0 | 32µM
CCCCNC(=O)Cc1csc2nc(C)c(-c3cc(C)n(-c4ccccc4CC)n3)c(=O)n12 | 0 | 0 | 0 | 32µM
Cn1cc(-c2cnc(Nc3cccc(C(F)(F)F)c3)c3c2CCO3)cn1 | 0 | 0 | 0 | 35µM
O=C(NCC1CCCCC1)c1noc(-c2ccc[nH]c2=O)n1 | 0 | 0 | 0 | 0
CC(C)C(=O)N1Cc2ccccc2CC2(CCN(Cc3ccc(O)cc3)CC2)C1 | 0 | ? | 0 | 0
C#CCNC(=O)c1nc(-c2ccc([S+](C)(=O)[O-])cc2)c2ccccn12 | 0 | 0 | 0 | 0
CC(=O)Nc1cccc(-c2cc(-c3c(C)noc3C)c3cncn3c2)c1 | 0 | 0 | 0 | 39.8µM
CNC(=O)CCn1ncc2cc(OCc3ccccc3-c3cccc(OC)c3)ccc21 | 0 | 0 | 0 | ?
Cc1ccc(NS(=O)(=O)c2ccc(N3CC(C(=O)O)CC3=O)cc2)cc1F (stereo not drawn) | - | - | - | 0
Cc1ccccc1C(=O)N1CC2(Cc3ccccc3N([S+](C)(=O)[O-])C2)C1 | 0 | 0 | 0 | 25.1µM
Cc1nccn1CC(=O)N1CCCn2cc(-c3cccc(C#N)c3)nc21 | 0 | 0 | 0 | ?
O=C(Cc1c[nH]c2ncc(-c3ccsc3)cc12)N1CCOCC1 | 0 | 0 | 0 | 32µM
CN1CCN(C(=O)c2nc3sccn3c2-c2ccc(C(F)(F)F)cc2)CC1 | 0 | 0 | 0 | -
Cc1noc(C)c1-c1cc2c(cc(C)n2C)c(-c2cccc([S+](C)(=O)[O-])c2)n1 | 0 | 0 | 0 | 25µM
COc1ccc(C2(C(=O)NC3CCCN(c4ncccn4)C3)CC2)cc1 (stereo not drawn) | 0 | 0 | 0 | 22µM
CCCCCNC(=O)Cc1csc2nc(C)c(-c3cc(C)n(-c4cccc(C)c4C)n3)c(=O)n12 | 0 | 0 | 0 | 32µM
CCOC(=O)c1ccc(N2C(=O)c3n[nH]c(-c4cccs4)c3C2c2ccc(Cl)cc2Cl)cc1 (stereo not drawn) | 22µM | ? | 0 | 0
Cc1noc(-c2ccc3c(c2)OCO3)c1C(=O)NCCCCc1ccccc1 | 0 | 0 | 0 | 28µM
O=C(Nc1nn(-c2cccc(F)c2)c2cccc(N3CCOC3=O)c12)C1CCC1 | 0 | 0 | 0 | 28µM
COCCNc1nc(-c2ccccc2C(F)(F)F)nc2ccccc12 | 0 | 0 | - | -
N#Cc1ccnc(N2CCN(C(=O)Nc3ccc(F)cc3)CC2)c1 | - | - | - | 0
CC(C)c1nccn1CCCNC(=O)c1ccc(-c2ccc(F)cc2)nc1 | ? | 0 | 0 | 0
SMILES | HEK293 viab | SNCA expr inhib | IP6K1 inh | KDM5B inh
C1=C(c2cc(-c3cccc(N4CCOCC4)c3)cn3cncc23)CCOC1 | 0 | 0 | 0 | ?
Cc1ccc(-c2cccc(CN3CCCC(NC(=O)c4ccncc4)C3)c2)cc1Cl (stereo not drawn) | 0 | 0 | 0 | -
Cc1cccc(CNC(=O)c2c(C)noc2-c2cccs2)c1 | 0 | 0 | 0 | 28µM
COCC(=O)Nc1ccc(-c2c(-c3cccc(OC)c3)nn(-c3ccccc3)c2OC(C)=O)cc1 | 0 | 0 | 0 | 28µM
C=CCn1c(N(C)Cc2ccccc2)nc2c1c(=O)n(C)c(=O)n2C | - | - | - | 0
O=C(Cn1ccc2cc(Cl)ccc21)NCc1ccccc1 | - | - | - | 0
Cn1nccc1-c1ccc2ncn(-c3ccc(F)cc3F)c(=O)c2n1 | 0 | 0 | 0 | 40µM
CCc1ccc(N2CC(c3noc(-c4cc(OC)c(OC)c(OC)c4)n3)CC2=O)cc1 (stereo not drawn) | 0 | ? | 0 | 32µM
COCC(=O)N[C@H]1C[C@H]2C(=O)Nc3ccc(/C=C/c4ccccc4)cc3C(=O)N2C1 | 0 | 0 | 0 | 0
C=C(C)COc1ccc(C(=O)Nc2ccccc2)cc1 | - | - | - | 0
CN(C)c1ccc(C(=O)NNC(=O)c2ccccc2F)cc1 | - | - | - | 0
Cn1cnc2cc(Nc3ccc(Cl)cc3F)cc(C(=O)NCc3cccnc3)c21 | 0 | ? | 0 | 35µM
COC1CCCN(c2ccc(C(=O)NCCCn3ccnc3C(C)C)cn2)C1 (stereo not drawn) | 0 | 0 | 0 | ?
COc1cc(-c2nc(-c3c(C)noc3C)cc3c2cc(C)n3C)ccn1 | 0 | 0 | 0 | 0
Cc1noc(-c2cccn3c(CNC(=O)c4ccoc4)nnc23)n1 | 0 | 0 | 0 | 28µM
COCC(=O)Nc1ccc(-c2c(-c3ccccc3OC)nn(-c3ccc(C)cc3)c2OC(C)=O)cc1 | 0 | 0 | 0 | 22µM
O=C(Nc1cccc(C(F)(F)F)c1)c1nc2c(o1)CCN(CC1CC1)CC2 | 0 | 0 | 0 | ?
COc1ccc(Cc2nc3nccc(-c4cccs4)n3n2)cc1 | 0 | 0 | 0 | 0
O=C(CCNc1c(-c2ccccc2)nc2cnccn12)N1CCCC1 | ? | 0 | 0 | 28µM
COc1cccc(Cn2c(=O)c3ccnn3c3ccc(C(=O)NCCCN(C)C)cc32)c1 | 0 | 0 | 0 | ?
O=C(Cc1c[nH]c2ncc(-c3ccncc3)cc12)N1CCOCC1 | 0 | 0 | 0 | 0
COc1cccc(NC(=O)N2CCc3nc4cc(-c5ccccc5Cl)[nH]n4c(=O)c3C2)c1 | 0 | ? | 0 | 25.1µM
COc1nc2nc(CCc3ccccc3)n(C)c2cc1-c1ccnn1C | 0 | 0 | 0 | 40µM
C[S+](=O)([O-])Nc1cccc(-c2nc(N3CCOCC3)cc3c2CN(CC2CC2)C3=O)c1 | 0 | 0 | 0 | 28µM
Cc1ccc(C(=O)OCC(=O)c2cccs2)cc1O | - | - | - | 0
SMILES | HEK293 viab | SNCA expr inhib | IP6K1 inh | KDM5B inh
CNC(=O)CCn1ncc2cc(OCc3ccccc3-c3ccc(OC)cc3)ccc21 | 0 | 0 | 0 | 32µM
N#Cc1cccc(-c2cn3c(n2)N(C(=O)c2ccncc2)CCC3)c1 | 0 | 0 | 0 | 20µM
CC(C)(C)CC(=O)N1CCN2C(=O)c3cc(-c4ccc5c(c4)OCO5)ccc3NC(=O)[C@H]2C1 | 0 | ? | 0 | ?
O=C(CCc1ccnc(N2CCOCC2)c1)NCCN1CCc2ccccc2C1 | 0 | 0 | 0 | 25µM
COc1ccc(NS(=O)(=O)c2cc(-c3onc(C)c3C)ccc2C)c(OC)c1 | 0 | 0 | 0 | ?
Cc1nnc(-c2cc(-c3ccc(N4CCOCC4)cc3)ccn2)n1C1CCCCC1 | 0 | 0 | 0 | 32µM
Cc1cccc(CN2CCN(Cc3cc(=O)oc4cc(C)ccc34)CC2)c1 | - | - | - | 0
CC(CCc1ccccc1)NC(=O)c1cccnc1Cl (stereo not drawn) | - | - | - | 0
Cc1cn2nc(C(=O)Nc3ccc4c(c3)OCCO4)cc2c(N2CCCC2)n1 | 0 | 0 | 0 | 25µM
CC(C)C[C@H](NC(=O)NCC(c1ccccc1)c1ccccc1)C(=O)O | - | - | - | 0
O=C(Nc1cccc2cccnc12)c1ccc(Cl)c(Cl)c1 | - | - | - | 0
CCOc1ccccc1CNC(=O)c1c(C)noc1-c1ccc2c(c1)OCO2 | 0 | 0 | 0 | 28µM
Cc1noc(-c2cccs2)c1C(=O)NC(C)c1ccccc1 (stereo not drawn) | 0 | 0 | 0 | 25µM
CCCNC(=O)CCc1ccnc(N2CCOCC2)c1 | 0 | 0 | 0 | 28µM
